Most compounds without a hit are left out; they make up all but 9.3% or so of the library.
Rab9 promoter act: qHTS Assay for Rab9 Promoter Activators; Huh7 Rab9 promoter-luciferase reporter, luminescence, 24 h; Potency, µM (highest dose often 9.22 µM), without a hit: at the top dose activation, negative = inhibition, usual class: activators; 320,000 tested, 2.8% active; note: % of control where 0% means no effect; nearly all actives have a fitted effect of over 60% in size
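Promoter activation is measured as luciferase luminescence in Huh7 cells stably transfected with a Rab9 promoter–luciferase construct, following 24 h compound exposure at 37 °C and 10 min reagent incubation at ambient temperature.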
ELG1 DNA repair: qHTS screen for small molecules that inhibit ELG1-dependent DNA repair in human embryonic kidney (HEK293T) cells expressing luciferase-tagged ELG1; 330,000 tested, 2.3% active; Potency, µM (top dose mostly 46.1 µM), without a hit: at the highest dose activity change, negative = inhibition, most hits filed as inhibitors; HEK293T ELG1-luciferase reporter, luminescence, 16 h; DNA damage induced by 5-fluorouridine; note: % is set by controls: 0 for no effect and ±100 for the full control effect; nearly all actives have a fitted effect of over 55% in size
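HEK293T cells expressing luciferase-tagged ELG1 (2,000/well) received 5-Fluorouridine plus compound or DMSO for 16 hr at 37 °C. Luciferase was read by ONE-Glo luminescence after 30 min at room temperature.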
NPC1 prom act: qHTS Assay for NPC1 Promoter Activators; Potency, µM (doses to about 9.22 µM), for the others: at the top dose activation, hits mostly activators; 320,000 tested, 2.4% active; Huh7 NPC1 promoter luciferase reporter, 24 h; note: % of control where 0% means no effect; nearly all actives have a fitted effect of over 60% in size
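Quantitative HTS used a cell-based reporter: Huh7 cells stably bearing the NPC1 promoter upstream of luciferase were treated with compounds for 24 h, and promoter activation was read as luminescence.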
ELG1 genotoxic: qHTS screen for small molecules that induce genotoxicity in human embryonic kidney (HEK293T) cells expressing luciferase-tagged ELG1; HEK293T ELG1-luciferase reporter, luminescence, 16 h; Potency, µM (top dose mostly 46 µM), without a hit: at the highest dose activity change, positive = activation, actives largely listed as activators; 330,000 tested, 1.3% active; note: % of control where 0% means no effect; nearly all actives have a fitted effect of over 60% in size
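HEK293T cells expressing luciferase-tagged ELG1 were treated with compound or DMSO for 16 hr at 37°C. Luciferase activity was then read after 30 min with ONE-Glo at room temperature; rising signal flags genetic stress.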
SMN2 splice enh: qHTS Assay for Enhancers of SMN2 Splice Variant Expression | HEK293 SMN2-luciferase splicing reporter, luminescence, 30-36 h | Potency, µM (doses to about 46.1 µM), for inactives: top-dose activity change, positive = activation, actives largely listed as activators | 210,000 tested, 2.8% active | AID 1458, 2008; note: % of control where 0% means no effect; nearly all actives have a fitted effect of over 55% in size
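HEK293 cells carry an SMN2 minigene-luciferase reporter in which exon 7 inclusion puts luciferase in frame. Cells were seeded at 2000 cells/well, attached for 10-12 hours, then exposed to compounds for 30-36 hours at 37C before ONE-Glo luminescence.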
FLuc counter: qHTS profiling assay for firefly luciferase inhibitor/activator using purifed enzyme and Km concentrations of substrates (counterscreen for miR-21 project) | Luciferin 4-monooxygenase (Photinus pyralis), P08659 | purified FLuc, Km substrates, luminescence inhibition | Potency, µM (doses to about 57.5 µM), inactives show at the highest dose activity change, negative = inhibition, usual class: inhibitors | 360,000 tested, 6.9% active | AID 588342, 2011;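 note: plate controls were vehicle for no effect and reference inhibitor for full effect; nearly all actives have a fitted effect of over 55% in size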
Target sequence (P08659 whole entry, looked up): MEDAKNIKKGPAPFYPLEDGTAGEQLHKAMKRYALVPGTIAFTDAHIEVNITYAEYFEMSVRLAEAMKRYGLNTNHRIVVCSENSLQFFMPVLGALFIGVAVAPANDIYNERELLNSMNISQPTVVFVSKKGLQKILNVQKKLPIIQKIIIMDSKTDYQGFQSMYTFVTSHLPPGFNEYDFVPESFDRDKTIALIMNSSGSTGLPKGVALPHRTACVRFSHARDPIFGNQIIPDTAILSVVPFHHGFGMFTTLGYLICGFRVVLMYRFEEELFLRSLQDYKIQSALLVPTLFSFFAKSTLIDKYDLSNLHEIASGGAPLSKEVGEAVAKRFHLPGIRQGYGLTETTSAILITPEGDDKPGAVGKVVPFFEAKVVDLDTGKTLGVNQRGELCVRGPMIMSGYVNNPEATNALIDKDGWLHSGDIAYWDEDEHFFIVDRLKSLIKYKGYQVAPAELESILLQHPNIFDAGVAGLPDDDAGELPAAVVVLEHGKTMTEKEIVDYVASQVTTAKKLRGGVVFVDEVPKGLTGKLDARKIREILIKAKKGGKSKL
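Biochemical qHTS of compounds, final roughly 60 µM downward over six points, against 10 nM purified firefly luciferase using Km concentrations of substrates (10 uM D-luciferin, 10 uM ATP) in Tris acetate pH 7.5 buffer; luminescence output.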
* hit, by the source's call; ? = inconclusive; . = no result shown; [ ] = dose if it differs, or a comment. Calls come from the whole dose curve; as a rule, active = well fitted curve in the direction sought with a large enough effect; inconclusive = small, poorly fitted or top-dose-only effect, or another doubt; inactive = no such curve, though single readings can be large; an effect the other way counts as inactive or inconclusive. Potency is the fitted concentration of half-maximal effect.

SMILES	Rab9 promoter act	ELG1 DNA repair	NPC1 prom act	ELG1 genotoxic	SMN2 splice enh	FLuc counter
COc1ccc(S(=O)(=O)CCC(=O)N2CCN(c3ccccc3F)CC2)cc1	-6%	8%	-2%	-3%	.	2%
O=C(NCc1ccccc1)C(=O)Nc1cccc(C(=O)O)c1	0.32µM*	?	0.089µM*	-5%	.	0.67µM*
CC1(C)NC(=O)N(CCCCOc2ccc(Br)cc2Cl)C1=O	5%	1%	0%	7%	-7%	-15%
COc1ccc(-c2sc3cc4c(cc3c2C#CCO)OCO4)cc1	3%	18%	14%	1%	.	?
COc1ccc(CCNC(=O)CCCc2ccccc2)cc1OC	-1%	0%	-2%	3%	.	0%
Nc1c(-c2ccc(Cl)cc2)cnc2ncnn12	5%	1%	3%	2%	-10%	1%
O=C(NNC(=S)Nc1ccc(Cl)cc1)c1ccccc1OC(F)F	3%	23µM*	1%	-11%	-36%	-19%
COc1ccc(C(=O)NCCCCNC(=O)c2ccc(OC)c(OC)c2)cc1OC	0%	1%	-3%	4%	.	1%
CN1CCC(NCCC(c2ccc(F)cc2)c2ccc(Cl)cc2)CC1 (configuration not stated)	-15%	?	-1%	-11%	.	1%
Cn1c(=O)n(C/C=C/c2ccccc2)c(=O)c2c1nc1n2CCCN1Cc1ccccc1	13%	21µM*	1%	-14%	.	1%
O=C(CSC(=S)N1CCSCC1)c1ccc(Cl)cc1	1.6µM*	?	3.2µM*	?	16µM*	3µM*
CC(C)(C)/C=N/NC(=O)CNC(=O)c1ccc2c(c1)OCCO2	0%	10%	-4%	-1%	-52%	0%
O=C(NC(=S)Nc1ccc2c(c1)OCCO2)c1ccccc1F	1.3µM*	?	2.5µM*	?	?	5.4µM*
COc1ccc(C(=O)c2coc3ccc(OC(C)=O)cc23)cc1	15%	?	?	?	.	9.5µM*
CCCOC1CCCN(C(=O)c2cc(COc3c(F)cccc3F)on2)C1 (configuration not stated)	2.2µM*	?	2.8µM*	?	.	12µM*
C=COCCNC(=O)Nc1ccc(Cl)c(Cl)c1	?	?	?	-3%	27%	17µM*
CCN(CC)S(=O)(=O)c1ccc(-c2cn3cc(Cl)ccc3n2)cc1	20%	24%	18%	6%	.	?
Oc1[nH]c2ccccc2c1N=Nc1nncc2ccccc12	3.5µM*	?	?	7%	.	7.6µM*
COc1cc(NC(=O)CN2C(=O)C(c3ccc(C)cc3)=NC23CCCCC3)cc(OC)c1	.	.	.	.	8%	-1%
Cc1ccc(-c2cc(C(=O)Nc3cc(C(=O)O)ccc3C)c3ccccc3n2)cc1	-1%	?	-1%	3%	.	11µM*
COc1ccc(C(=O)O/N=C(\N)c2ccccn2)cc1	0.4µM*	?	0.11µM*	?	.	0.095µM*
CCOc1cc(/C=N/NC(=O)C(=O)NCc2cccnc2)ccc1O	0%	9%	-3%	-1%	2%	1%
Cc1snc(SCC(=O)c2ccc([N+](=O)[O-])cc2)c1C#N	?	?	?	11%	?	?
O=[N+]([O-])c1ccc2nc(N3CCCC3)sc2c1	3.5µM*	?	3.2µM*	?	.	11µM*
Cc1cc2nc(/C=C/c3cccnc3)[nH]c2cc1C	?	?	?	2.3µM*	.	2.4µM*
SMILES	Rab9 promoter act	ELG1 DNA repair	NPC1 prom act	ELG1 genotoxic	SMN2 splice enh	FLuc counter
O=C(N/N=C/c1c[nH]c2ccc(Br)cc12)c1ccncc1	-1%	2%	4%	0%	7%	3%
COC(C(=O)Nc1ccc(F)cc1)c1ccccc1 (configuration not stated)	-3%	12%	-3%	1%	-15%	-1%
O=C(NN=C1CCCC1)c1n[nH]c2c1CCC2	24%	?	13%	?	.	?
COc1ccc(-c2cn3nc4c(nc3n2)CCCC4)cc1	0.35µM*	?	0.45µM*	?	?	0.54µM*
O=C(N1CCCCC1)C1(S(=O)(=O)c2ccccc2)CC=CC1	2%	22%	3%	0%	.	?
CSCCC1NC(=O)N(CC(=O)Nc2ccc(N3CCCCC3)cc2)C1=O (configuration not stated)	-6%	?	11%	1%	-9%	12µM*
O=C(NNC1=Nc2cccc3cccc1c23)c1ccccc1Br	0%	10%	0%	4%	-23%[1.84 µM]	-1%
COCCn1c(=O)[nH]c2cc(C(=O)NCCN3CCN(c4ccc(OC)cc4)CC3)ccc2c1=O	-2%	9.2µM*	0%	-9%	-58%	-7%
COc1ccccc1NC(=O)CSc1nnc(-c2cccc(Cl)c2)o1	.	.	.	.	.	-13%
O=C(CN1C(=O)NC2(CCCCC2)C1=O)NNC(=O)C1CC1	-1%	11%	0%	0%	.	1%
Cc1ccc(CN2CCN(/N=C/c3ccc(Cl)c([N+](=O)[O-])c3)CC2)cc1	-2%	-15%	-2%	-7%	-64%	-2%
Cc1cc(C(=O)COC(=O)c2ccccc2NCCO)c(C)n1CC1CCCO1 (configuration not stated)	?	?	?	?	.	1.5µM*
Cc1cccc(NC(=O)C2C3CCCCC32)c1 (configuration not stated)	?	?	?	?	.	19µM*
CN(C)S(=O)(=O)c1ccc(C(=O)Nc2ccc(OCC(=O)N3CCOCC3)cc2)cc1	9%	14%	2%	4%	0%	15µM*
CCN(CC)c1ccc(C(=O)NNC(=O)CN2C(=O)NC3(CCCCC3)C2=O)cc1	1%	11%	-6%	9%	.	9.5µM*
